Reference: PubChem BioAssay (NCI)
This is part of a sample that, as a whole, favours compounds with a hit. Of some 79,000 tested, about 15% had one in any assay. Values without a mark were called inactive. Activity calls are given as the source filed them. No stated cut-off is given here; in the data, active means growth inhibition above about 70%; inactive means the rest.

Columns and labels:
[1] = NCI Yeast Anticancer Drug Screen. Data for the rad50 strain (AID 155);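 further: 0% = growth of vehicle-only cultures of the same strain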; conditions: S. cerevisiae rad50 strain growth inhibition; at 50.0 µM; hits give high values
Outline: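 Yeast carrying a defined DNA repair defect were exposed to test compounds, and growth was compared with vehicle-treated controls to give percent inhibition.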

[2] = NCI Yeast Anticancer Drug Screen. Data for the mec2-1 strain (AID 157); conditions: S. cerevisiae mec2-1 strain, at 50.0 µM, hits give high values
Outline: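 Readout is yeast growth inhibition, normalised to vehicle-treated controls, in the mec2-1 strain exposed to compound.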

[3] = NCI Yeast Anticancer Drug Screen. Data for the sgs1 mgt1 strain (AID 161);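 further: 0% = growth of cultures given vehicle only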; conditions: S. cerevisiae sgs1 mgt1 strain, at 50.0 µM, hits give high values
Outline: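 Compounds are added to genetically altered yeast, and growth is compared with cultures given vehicle alone to give percent inhibition.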

[4] = NCI Yeast Anticancer Drug Screen. Data for the cln2 rad14 strain (AID 165);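 further: 0% = growth equal to vehicle treated cultures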; conditions: S. cerevisiae cln2 rad14 strain, at 50.0 µM, hits give high values
Outline: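 Relative to vehicle controls, growth inhibition of compound-treated cln2 rad14 yeast was recorded.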

[5] = NCI Yeast Anticancer Drug Screen. Data for the bub3 strain (AID 167); conditions: S. cerevisiae bub3 mutant strain, at 50.0 µM, hits give high values
Outline: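 Compounds were applied to a genetically altered yeast strain carrying a cell-cycle control defect. Growth inhibition was scored against vehicle-treated controls.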

[6] = NCI Yeast Anticancer Drug Screen. Data for the mlh1 rad18 strain (AID 175); conditions: S. cerevisiae mlh1 rad18 strain growth inhibition; at 50.0 µM; hits give high values
Outline: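 Test agents were incubated with a yeast strain of defined genotype (DNA damage repair defect). Inhibition of growth was derived by comparison with vehicle-exposed cultures.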

| SMILES | growth inhibition [1] | growth inhibition [2] | growth inhibition [3] | growth inhibition [4] | growth inhibition [5] | growth inhibition [6] |
| --- | --- | --- | --- | --- | --- | --- |
| CN(C)c1c([N+](=O)[O-])cc2[nH]cnc2c1[N+](=O)[O-] | 21.2% | 12.2% | 13.3% | -2.9% | 19.4% | 13.7% |
| CC(=O)Nc1cc(Cl)ccc1C | 39.7% | 29.9% | 26.3% | 16.1% | 5.95% | 24.1% |
| CCCCCCCCS(=O)(=O)N(C)C | -18.6% | -24.9% | 0.4% | -28.3% | -31.1% | -15.2% |
| O=C1C(=Cc2ccc([N+](=O)[O-])cc2)C(=O)c2ccccc21 | 28.9% | 36.6% | 22.1% | 24.1% | 0.15% | 85.5% (active) |
| CCn1c2ccccc2c2c(-c3ccccc3)cc3c(c21)C(=O)N(c1ccccc1)C3=O | -0.3% | -8.95% | 3.45% | -54% | -7.9% | -9.9% |
| O=C(Nc1nc(C23CC4CC(CC(C4)C2)C3)cs1)c1cc2cc(Br)cc(Br)c2oc1=O | -8.75% | -13.8% | 23.3% | 19.9% | -12.8% | -8.4% |
| N#CCc1nc(-c2cc3ccccc3oc2=O)cs1 | 31.4% | 16.3% | -12.4% | 3.7% | 0.75% | -57% |
| C=C1C(=C)C2C=CC1C1C3C(c4ccccn4)=NN=C(c4ccccn4)C3C21 (configuration not stated) | 54.4% | 66.2% | 68.8% | 74.5% (active) | 66.6% | 62.5% |
| CCOC(=O)NC(Nc1ncccn1)(C(=O)OCC)C(F)(F)F (configuration not stated) | -28.9% | -29.4% | -77.3% | -15.6% | -39.8% | -34.9% |
| Fc1ccc(C2=NOC3COC4C=CC=CC4OCC23)cc1 (configuration not stated) | -29.2% | -34.9% | -22.9% | -9.15% | -45.1% | -42.2% |
| CN(C)C(=S)OCC(C)(C)C | -1.45% | -14.8% | -18.3% | -35.3% | 3.4% | -23.6% |
| CCOC(=O)c1[nH]c2ccc(O)c3c2c1CCC3=O | 30.6% | -4.15% | -3.6% | 13.1% | 6.4% | 16.5% |
| C/C(=N/O)c1ccc[cH-]1.[Fe+2].c1cc[cH-]c1 | 20.1% | -5.3% | 0.45% | -0.8% | -8.4% | -11.5% |
| OCC(CCl)(CCl)CCl | 31% | 18.1% | 10.8% | 7.45% | 18.2% | 41% |
| CCCCCCCCCCC(CCCCCCCCCC)=NN=C(CCCCCCCCCC)CCCCCCCCCC | -41.4% | 9.45% | 1.35% | 25.9% | 1.1% | -9.3% |
| CCSc1cc(N)ncn1 | -39.6% | -18.6% | -11.5% | -4.15% | -14% | -9.75% |
| CC1CC(C2=CC=CCS2)=Nc2ccccc2S1 (configuration not stated) | -8.25% | -16.2% | 33.5% | 19.9% | 5.3% | 18.8% |
| CC(=O)OC1CC1(Br)Br (configuration not stated) | 6.3% | -15.8% | 18.6% | -37.8% | 6.5% | 5.2% |
| CC(=O)CC(=O)OC1CC(C)CCC1C(C)C (configuration not stated) | 12.2% | -24.4% | -6.25% | 15.3% | -26.1% | 23.1% |

| SMILES | growth inhibition [1] | growth inhibition [2] | growth inhibition [3] | growth inhibition [4] | growth inhibition [5] | growth inhibition [6] |
| --- | --- | --- | --- | --- | --- | --- |
| c1ccc(C(=C2C(=C(c3ccccc3)c3ccccc3)c3nc4ccccc4nc32)c2ccccc2)cc1 | 26.8% | 8.8% | 7% | 16.9% | -1.05% | 8.1% |
| CCOC(CCc1c(C)nc[nH]c1=O)OCC | -1.8% | 3.7% | -2.35% | -35.4% | 16.2% | -7.9% |
| NCCNCc1ccccc1 | 5.5% | -1.5% | 2.85% | 5.65% | -1.8% | 0.15% |
| Cc1ccc(N/N=c2\c3nc4ccccc4nc2n(-c2ccccc2C)c(=S)n3-c2ccc(C)cc2)cc1 | -19.6% | -14.3% | 1.15% | -18.7% | 0.8% | -29.5% |
| O=c1n(-c2ccccc2)c(=O)n2n1C1C3C4C5C1C5C2C43 (configuration not stated) | -8.4% | 8.95% | 12.3% | 5.85% | 5% | 12.8% |
| CCCc1c(C)[nH]c2ccccc12 | 15.1% | -33.3% | 5.7% | 24.8% | -16.9% | 9% |
| O=c1[nH]c2cc(Cl)ccc2nc1/C(=N\O)C(O)c1ccc(Cl)cc1Cl (configuration not stated) | -9.9% | -24.4% | -0.35% | 20.6% | -5.6% | -13.2% |
| CC(C)(C)OC(=O)N(CCCN)CCCCN | -7.65% | -9.75% | -40.5% | -21.4% | -32% | -53.9% |
| CN(C)C(=S)SCCC(=O)O | 3.05% | -4.3% | 6.05% | 8.5% | -2.65% | -8.2% |
| Cc1cc(NS(=O)(=O)c2ccc(N=[N+]([O-])c3ccc(S(=O)(=O)Nc4cc(C)on4)cc3)cc2)no1 | 10.8% | -30.1% | -6% | 4.7% | -13.2% | -19.6% |
| CN(C)C(=O)C1OC1(C)c1ccccc1 (configuration not stated) | -7.75% | -5.25% | -3.35% | -20.9% | -1.3% | -7.95% |
| C(/C=C/c1ccccc1)=C1SCCCS1 | 0.55% | -7.6% | -4.7% | -18.9% | -2.15% | -4.6% |
| COc1ccc(C2OC(=N)C(=S)N2C)cc1O (configuration not stated) | -5.9% | -15.6% | -13.2% | -22.7% | 2.5% | -4.15% |
| O=C1c2ccccc2C(=O)c2c1cccc2S(=O)(=O)Nc1ccccc1 | -1.45% | 8.85% | 11.2% | -30.1% | 20.1% | -3.6% |
| COc1ccc(/C=C2\CCN(C(C)=O)C2=O)cc1 | 2.35% | -2.65% | -7.8% | 2.6% | 3.25% | -10.7% |
| [N-]=[N+]=Nc1nn2cnnc2c2[nH]c3ccccc3c12 | 46% | 0.65% | 4.25% | -1.4% | -14.9% | 16.1% |
| Nc1cccc(OCC2CCCN3CCCCC23)c1 (configuration not stated) | 20% | -17.9% | 4.9% | 2.45% | 6.05% | -64.8% |
| CCCC(=O)Nc1cc(/C=C/C(=O)N2C[C@H]3C[C@@]34C2=CC(=O)c2[nH]cc(C)c24)n(C)c1 | 80.2% (active) | 89.3% (active) | 83.7% (active) | 81.2% (active) | 58% | 84.2% (active) |
